Screens (PubChem BioAssay)
Hits are enriched below; roughly 2.1% of the tested compounds scored in any of these assays.
Avidin fluor: compound fluoresces at 488/530 nm on avidin beads. compound fluorescence 488/530 nm, flow cytometry; hits give high values. fluorescence (KMESF) at 10 µM. 0.38% of 220,000 active. AID 1775; in the data active = fluorescence above about 47
HMGR II inh: inhibitors of class II HMG-CoA reductase from Enterococcus faecalis; purified E. faecalis HMGR, NADPH absorbance 340 nm kinetic; inhibition, % at 10 µM; 0.41% of 190,000 active;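 active = inhibition above a set limit, the median over all tested compounds plus 3 SD, cut at about 9.5% in these data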;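 also: enzyme runs in reverse so mevalonate oxidation gives rising NADPH absorbance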
GSH fluor: GSH bead compound fluorescence profile | AID 1776 | GSH beads flow cytometry, compound fluorescence 488/530 nm; hits give high values | 0.25% of 190,000 active | fluorescence (KMESF) at 10 µM; in the data active = fluorescence above about 89;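 also: glutathione beads carrying GST-tagged Bcl family fusion proteins plus one bare bead set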
PGE2 EP2 inh: EP2 receptor (human) inhibition; P43116; C6 glioma cells expressing human EP2, cAMP TR-FRET; cells stimulated with saturating PGE2; inhibition, % at 25 µM; 0.52% of 260,000 active; AID 1422;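 active = percent inhibition above 40 after rounding to a whole number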;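 also: rat C6 glioma host cells with rolipram phosphodiesterase inhibitor present; the protocol text gives 20 µM as final concentration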
Target sequence (P43116 whole entry, looked up): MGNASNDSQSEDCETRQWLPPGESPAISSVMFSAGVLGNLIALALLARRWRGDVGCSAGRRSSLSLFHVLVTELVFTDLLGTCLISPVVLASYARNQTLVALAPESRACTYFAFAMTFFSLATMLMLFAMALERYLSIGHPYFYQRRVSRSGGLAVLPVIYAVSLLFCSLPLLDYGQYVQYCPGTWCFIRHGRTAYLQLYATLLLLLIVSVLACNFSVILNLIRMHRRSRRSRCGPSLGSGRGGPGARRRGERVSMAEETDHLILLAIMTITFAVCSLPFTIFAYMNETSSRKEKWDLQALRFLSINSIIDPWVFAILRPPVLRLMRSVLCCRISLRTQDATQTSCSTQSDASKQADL
EP2 modulator: EP2 receptor (human) modulation; P43116; EP2-expressing cells, cAMP HTRF FRET, PGE2 co-stimulation; induction, % at 25 µM; 0.83% of 260,000 active; AID 940;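 active = compounds whose cAMP rise, as percent of the full-agonist control response, exceeds 60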;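 also: rat C6 glioma line stably carrying human EP2 under a CMV promoter; the protocol text gives 20 µM as final concentration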
Each line names hits and unclear results; the compound was inactive in the other large screens.

CC1=NOC(=O)/C1=C\c1ccc(-c2cc(Cl)ccc2Cl)o1	PGE2 EP2 inh 61
CC(NC1CCCC1)c1ccccc1 (stereo unspecified)	none
CC(C)(CO)NC(=O)C1CC(c2ccccc2O)=NO1 (stereo unspecified)	none (no result: Avidin fluor, HMGR II inh, GSH fluor)
Cc1ccc2cc3cc(C(=O)N4CCN(Cc5ccccc5)CC4)sc3nc2c1	Avidin fluor 69, GSH fluor 231
Cc1cccc(C)c1NC(=O)CN1C(=O)NC(C)(CCc2ccccc2)C1=O (stereo unspecified)	HMGR II inh 13
CCC(C)N=Cc1c(Nc2ccccc2)nc2c(C)cccn2c1=O (stereo unspecified)	EP2 modulator 66 (no result: Avidin fluor, HMGR II inh, GSH fluor)
COc1ccc(C(=O)N2CCn3c2nc2ccccc23)cc1	none
COC(=O)CSc1nc2cc(OC)ccc2cc1C#N	none
CCc1cccc(C)c1NC(=O)COc1ccc(S(=O)(=O)N2CCCC2)cc1	none (no result: Avidin fluor, HMGR II inh, GSH fluor)
Cc1cccc2cc(C#N)c(SCC(=O)N3CC(=O)Nc4ccccc43)nc12	none
CC(=O)Nc1cnc2ccccc2n1	Avidin fluor 102
CC1=CC(=O)c2ccccc2C1=O	PGE2 EP2 inh 46
Cc1ccccc1-c1noc(C23CC4CC(CC(C4)C2)C3)n1	none
Cc1ccccc1NC(=O)Cn1cc(C#N)c2ccccc21	none (no result: Avidin fluor, HMGR II inh, GSH fluor)
O=C(c1ccc(Cl)cc1)N1CCCCCC1	none (no result: Avidin fluor, HMGR II inh, GSH fluor)
COc1cccc(/C=N/N2CCN(C3c4ccccc4-c4ccccc43)CC2)c1O	EP2 modulator 65 (no result: HMGR II inh, GSH fluor)
c1cncc(-c2noc(C34CC5CC(CC(C5)C3)C4)n2)c1	EP2 modulator 63.1
CCNc1nc(NCC)nc(OCCOC(C)=O)n1	GSH fluor 132
CN(C)C(=O)CSc1nc(-c2ccccc2)c(-c2ccccc2)o1	EP2 modulator 63
CCN(CC)c1ccc(-c2n[nH]c(=S)n2-c2ccccc2C)cc1	HMGR II inh 14
Cc1cc(=O)[nH]c(N/N=C/c2ccc(N(C)C)cc2)n1	HMGR II inh 14
CCC1CCCCN1S(=O)(=O)c1ccc(S(=O)(=O)N2CCCCCC2)cc1 (stereo unspecified)	none (no result: Avidin fluor, HMGR II inh, GSH fluor)
O=C(c1ccc(Cl)cc1)N1CCn2c1nc1ccccc12	PGE2 EP2 inh 97
COC(=O)c1cc2c(ccn2-c2ccc(F)cc2)n1C(C)C	Avidin fluor 52
Cc1c(C(=O)OC(C)C)[nH]c2c1C(=O)CC(C)(C)C2	none
CN(C)CCCc1c2ccccc2nc2ccc(Cl)cc12	PGE2 EP2 inh 57.5 (no result: Avidin fluor, HMGR II inh, GSH fluor)
O=C(NCCCN1CCCC1=O)c1nnc(Cc2c(F)cccc2Cl)o1	none
Cc1ccccc1OCC(O)CN(Cc1ccccc1O)C1CCCCC1 (stereo unspecified)	none
CC(=O)c1cccc2c(O)c(C3=Nc4ccccc4C3=O)[nH]c12	PGE2 EP2 inh 47
CCc1c(C(=O)NNC(=S)NCCc2ccccc2)csc1C	GSH fluor 148
CCOC(=O)C1CCCN(C(=O)c2cc(Nc3ccc(OC)cc3)nc3ccccc23)C1 (stereo unspecified)	Avidin fluor 51
Cc1cc(C)c2nc(C(F)(F)F)nc(N3CC(C)OC(C)C3)c2c1 (stereo unspecified)	EP2 modulator 61.3 (no result: PGE2 EP2 inh)
Cc1c(CN2CCc3c(nc(N4CCCC(C)C4)[nH]c3=O)C2)[nH]c2ccc(F)cc12 (stereo unspecified)	none (no result: Avidin fluor, HMGR II inh, GSH fluor, PGE2 EP2 inh)
CC1(C)CC(CC#N)(c2ccc(F)cc2)CCO1 (stereo unspecified)	none (no result: Avidin fluor, HMGR II inh, GSH fluor)
N#CC1(c2ccc(NC(=O)c3ccccc3)cc2)CCCC1	HMGR II inh 12.9
O=c1[nH]c(CN2CCOCC2)nc2ccccc12	none
O=[N+]([O-])c1cc(C(F)(F)F)ccc1NC1CCN(Cc2ccccc2)CC1	EP2 modulator 61 (no result: HMGR II inh, GSH fluor)
COc1ccccc1CC(=O)N1CCC(C(=O)c2nc3ccccc3s2)CC1	none (no result: Avidin fluor, HMGR II inh, GSH fluor, PGE2 EP2 inh)
CC(C)(C)OC(=O)[C@H]([C@@H]1N[C@@H](C(=O)O)C(C)(C)S1)N1C(=O)c2ccccc2C1=O	PGE2 EP2 inh 42 (no result: Avidin fluor, HMGR II inh, GSH fluor)
COc1ccc(CN(Cc2cc3cc(OC)c(OC)cc3[nH]c2=O)C(C)=O)cc1	none (no result: Avidin fluor, HMGR II inh, GSH fluor)
